Over roughly 16,000 sequences, “rpm ratio (pull-down/input)” has its median near 0.94; the highest 2% begin near 1.7. The sample holds the highest values, similar sequences and a random draw of the others, so the mix is not that of the screen.

The text below walks through data of publication PMC12820563, “FoxP3 forms a head-to-head dimer in vivo and stabilizes its multimerization on adjacent microsatellites”.

The target in the assay is T1, MBP-FoxP1dN (Mus musculus, UniProt P58462 326-579).
T1 sequence: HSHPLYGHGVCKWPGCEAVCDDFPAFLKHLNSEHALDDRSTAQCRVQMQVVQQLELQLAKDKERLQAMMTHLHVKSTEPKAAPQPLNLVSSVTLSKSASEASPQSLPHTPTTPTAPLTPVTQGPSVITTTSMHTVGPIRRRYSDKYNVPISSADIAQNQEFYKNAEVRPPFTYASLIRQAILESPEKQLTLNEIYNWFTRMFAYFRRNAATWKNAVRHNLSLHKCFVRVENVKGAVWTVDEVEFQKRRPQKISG
As to the kind of experiment: PD-seq (MBP pull-down with sequencing); 20 mM Tris-HCl pH 7.5, 100 mM NaCl, 1.5 mM MgCl2, 0.4 uM protein, 0.1 uM dsDNA library, 30 min, room temperature, amylose pull-down; high values mean tight binding. The conditions noted are these: protein: recombinant; tags: His6-MBP; chain copies: 2; dsDNA, one strand shown. An outline of the steps:
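A degenerate double-stranded DNA library, filled in with Klenow, was added at 0.1 µM to 0.4 µM His6-MBP-tagged mouse FoxP3 or FoxP1 fragment lacking the N-terminus, expressed in E. coli. Incubation lasted 30 min at room temperature in Tris pH 7.5 buffer with NaCl and MgCl2, after which complexes were collected on amylose resin, washed three times, digested with proteinase K to free the DNA, barcoded by PCR and sequenced by Illumina. Binding is the pooled-replicate reads-per-million enrichment of pull-down over input.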
“GATGATTGTTCTCCCAGCTGATGAATTGCGATTTTCGAGTAAACAAATTTTCCTAATCTTTCTGTTCAAGCGCCATCTAC”: the binding signal was 1.25 RPM ratio (pull-down/input).
On to “GATGATTGTTCTCCCAGCTGATGAATTCTTTTCATCGAGTAAACAAATTTTCCTAATCTTTCTGTTCAAGCGCCATCTAC”, for which the binding signal was 1.07 RPM ratio (pull-down/input).
For “GATGATTGTTCTCCCAGCTGATGAATTATTTTCATCGAGTAAACAAATTTTCCTAATCTTTCTGTTCAAGCGCCATCTAC”, the binding signal is 1.27 RPM ratio (pull-down/input).
The result for “GATGATTGTTCTCCCAGCTGATGAATTCCTGATTTCGAGTAAACAAATTTTCCTAATCTTTCTGTTCAAGCGCCATCTAC” reads 1.02 RPM ratio (pull-down/input); that for “GATGATTGTTCTCCCAGCTGATGAATTCCGCCGATCGAGTAAACAAATTTTCCTAATCTTTCTGTTCAAGCGCCATCTAC”, 0.721 RPM ratio (pull-down/input).
On to “GATGATTGTTCTCCCAGCTGATGAATTCCTACCGTCGAGTAAACAAATTTTCCTAATCTTTCTGTTCAAGCGCCATCTAC”, for which the binding signal was 0.731 RPM ratio (pull-down/input).
The result for “GATGATTGTTCTCCCAGCTGATGAATTATGGCGATCGAGTAAACAAATTTTCCTAATCTTTCTGTTCAAGCGCCATCTAC” reads 0.99 RPM ratio (pull-down/input); that for “GATGATTGTTCTCCCAGCTGATGAATTTGTATTGTCGAGTAAACAAATTTTCCTAATCTTTCTGTTCAAGCGCCATCTAC”, 2.88 RPM ratio (pull-down/input).
Turning to “GATGATTGTTCTCCCAGCTGATGAATTGTCAACTTCGAGTAAACAAATTTTCCTAATCTTTCTGTTCAAGCGCCATCTAC”, the binding signal was 1.31 RPM ratio (pull-down/input).
Regarding “GATGATTGTTCTCCCAGCTGATGAATTGTTATTGTCGAGTAAACAAATTTTCCTAATCTTTCTGTTCAAGCGCCATCTAC”, the binding signal was 3.45 RPM ratio (pull-down/input).
With “GATGATTGTTCTCCCAGCTGATGAATTTATTATCTCGAGTAAACAAATTTTCCTAATCTTTCTGTTCAAGCGCCATCTAC” the figure was 1.41 RPM ratio (pull-down/input).
The result for “GATGATTGTTCTCCCAGCTGATGAATTTGTTATTTCGAGTAAACAAATTTTCCTAATCTTTCTGTTCAAGCGCCATCTAC” reads 2.17 RPM ratio (pull-down/input); that for “GATGATTGTTCTCCCAGCTGATGAATTCCAAGCGTCGAGTAAACAAATTTTCCTAATCTTTCTGTTCAAGCGCCATCTAC”, 0.867 RPM ratio (pull-down/input); that for “GATGATTGTTCTCCCAGCTGATGAATTCATCGCCTCGAGTAAACAAATTTTCCTAATCTTTCTGTTCAAGCGCCATCTAC”, 0.873 RPM ratio (pull-down/input).
With “GATGATTGTTCTCCCAGCTGATGAATTGGTCAATTCGAGTAAACAAATTTTCCTAATCTTTCTGTTCAAGCGCCATCTAC” the figure was 1.08 RPM ratio (pull-down/input); with “GATGATTGTTCTCCCAGCTGATGAATTCACAACATCGAGTAAACAAATTTTCCTAATCTTTCTGTTCAAGCGCCATCTAC”, 2.11 RPM ratio (pull-down/input); with “GATGATTGTTCTCCCAGCTGATGAATTCTTGTTTTCGAGTAAACAAATTTTCCTAATCTTTCTGTTCAAGCGCCATCTAC”, 2.77 RPM ratio (pull-down/input).
For the sequence “GATGATTGTTCTCCCAGCTGATGAATTAATATTTTCGAGTAAACAAATTTTCCTAATCTTTCTGTTCAAGCGCCATCTAC”, the binding signal was 1.78 RPM ratio (pull-down/input).
With “GATGATTGTTCTCCCAGCTGATGAATTTGATGTATCGAGTAAACAAATTTTCCTAATCTTTCTGTTCAAGCGCCATCTAC” the figure was 1.25 RPM ratio (pull-down/input); with “GATGATTGTTCTCCCAGCTGATGAATTCGGACCGTCGAGTAAACAAATTTTCCTAATCTTTCTGTTCAAGCGCCATCTAC”, 0.773 RPM ratio (pull-down/input); with “GATGATTGTTCTCCCAGCTGATGAATTTGTAACATCGAGTAAACAAATTTTCCTAATCTTTCTGTTCAAGCGCCATCTAC”, 1.45 RPM ratio (pull-down/input).
Consider “GATGATTGTTCTCCCAGCTGATGAATTAAGGCGATCGAGTAAACAAATTTTCCTAATCTTTCTGTTCAAGCGCCATCTAC”, for which the binding signal is 0.912 RPM ratio (pull-down/input).
With “GATGATTGTTCTCCCAGCTGATGAATTGTTGAATTCGAGTAAACAAATTTTCCTAATCTTTCTGTTCAAGCGCCATCTAC” the figure was 1.15 RPM ratio (pull-down/input); with “GATGATTGTTCTCCCAGCTGATGAATTCATCGTGTCGAGTAAACAAATTTTCCTAATCTTTCTGTTCAAGCGCCATCTAC”, 0.891 RPM ratio (pull-down/input); with “GATGATTGTTCTCCCAGCTGATGAATTCATATTTTCGAGTAAACAAATTTTCCTAATCTTTCTGTTCAAGCGCCATCTAC”, 1.74 RPM ratio (pull-down/input).
The result for “GATGATTGTTCTCCCAGCTGATGAATTAAAATATTCGAGTAAACAAATTTTCCTAATCTTTCTGTTCAAGCGCCATCTAC” reads 1.1 RPM ratio (pull-down/input); that for “GATGATTGTTCTCCCAGCTGATGAATTGTTATTCTCGAGTAAACAAATTTTCCTAATCTTTCTGTTCAAGCGCCATCTAC”, 2.03 RPM ratio (pull-down/input); that for “GATGATTGTTCTCCCAGCTGATGAATTTTTTACGTCGAGTAAACAAATTTTCCTAATCTTTCTGTTCAAGCGCCATCTAC”, 0.984 RPM ratio (pull-down/input).
Turning to “GATGATTGTTCTCCCAGCTGATGAATTGTTTACCTCGAGTAAACAAATTTTCCTAATCTTTCTGTTCAAGCGCCATCTAC”, the binding signal is 2.65 RPM ratio (pull-down/input).
With “GATGATTGTTCTCCCAGCTGATGAATTGATAGCTTCGAGTAAACAAATTTTCCTAATCTTTCTGTTCAAGCGCCATCTAC” the figure was 0.923 RPM ratio (pull-down/input); with “GATGATTGTTCTCCCAGCTGATGAATTATTACTGTCGAGTAAACAAATTTTCCTAATCTTTCTGTTCAAGCGCCATCTAC”, 1.17 RPM ratio (pull-down/input); with “GATGATTGTTCTCCCAGCTGATGAATTATCAACATCGAGTAAACAAATTTTCCTAATCTTTCTGTTCAAGCGCCATCTAC”, 2.09 RPM ratio (pull-down/input).
On to “GATGATTGTTCTCCCAGCTGATGAATTAAAGGTCTCGAGTAAACAAATTTTCCTAATCTTTCTGTTCAAGCGCCATCTAC”, for which the binding signal is 0.774 RPM ratio (pull-down/input).
The result for “GATGATTGTTCTCCCAGCTGATGAATTCAACATTTCGAGTAAACAAATTTTCCTAATCTTTCTGTTCAAGCGCCATCTAC” reads 0.941 RPM ratio (pull-down/input).
With “GATGATTGTTCTCCCAGCTGATGAATTGGGTATCTCGAGTAAACAAATTTTCCTAATCTTTCTGTTCAAGCGCCATCTAC” the figure was 0.935 RPM ratio (pull-down/input).
